Rows were chosen to be rich in hits. Some 19% of all compounds tested hit in one or more screens of this group.
DT40 TDP1 CPT – qHTS for Inhibitors of human tyrosyl-DNA phosphodiesterase 1 (TDP1): qHTS in cells in presence of CPT | chicken DT40 Tdp1-/-;hTDP1 cells + 20 nM CPT, ATP luminescence, 48 h | Potency, µM (doses to about 46.2 µM), without a hit: at the highest dose activity change, negative = growth inhibition, hits mostly inhibitors | actives 12% (n = 420,000) | AID 686979, 2013; also: potency is read from the fitted curve at half-maximal effect; nearly all actives have a fitted effect of over 55% in size
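Cell growth measured by CellTiter-Glo luminescence after a minimum 48 h, 37 C compound exposure with 20 nM CPT in Tdp1-knockout DT40 cells stably expressing hTDP1, seeded 400/well; qHTS titration format.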
ELG1 repair inh – qHTS screen for small molecules that inhibit ELG1-dependent DNA repair in human embryonic kidney (HEK293T) cells expressing luciferase-tagged ELG1; Potency, µM (series often up to 46.1 µM), for the others: at the highest dose activity change, negative = inhibition, hits mostly inhibitors; HEK293T ELG1-luciferase reporter, luminescence, 16 h; DNA damage induced by 5-fluorouridine; AID 504467, 2011; actives 2.3% (n = 330,000); also: potency is read from the fitted curve at half-maximal effect; nearly all actives have a fitted effect of over 55% in size
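DMSO vehicle served as the neutral condition. Each well held 2,000 cells given 5-fluorouridine plus compound; after 16 hr at 37 °C/5% CO2, ONE-Glo was added and luciferase measured 30 min later.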
HT1080 IDH1KD tx – qHTS for induction of synthetic lethality in tumor cells producing 2HG: qHTS for the HT-1080-IDH1KD cell line; HT-1080 IDH1 knockdown viability, ATP luminescence, 48 h; Potency, µM (highest dose often 46.1 µM), inactives show at the highest dose activity, negative = toxicity, most hits filed as cytotoxic; actives 2% (n = 360,000); AID 686971, 2013;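 also: potency is read from the fitted curve at half-maximal effect; 0% = DMSO wells and -100% = cell-free medium wells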
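HT-1080-IDH1KD cells (IDH1 knocked down), 750/well in RPMI with 5% FBS, treated with compound 48 h at 37 degrees C. Viability by CellTiter-Glo luminescence, normalised to DMSO and no-cell wells; concentration-response curves classed.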
HT1080-NT tox – qHTS for induction of synthetic lethality in tumor cells producing 2HG: qHTS for the HT-1080-NT fibrosarcoma cell line; actives 1.6% (n = 360,000); AID 686970, 2013; Potency, µM (series often up to 46.1 µM), inactives show at the highest dose activity, negative = less viability, actives largely listed as cytotoxic; HT-1080-NT fibrosarcoma viability, CellTiter-Glo ATP luminescence, 48 h;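 also: NT is the 2HG producing partner of a matched IDH1 knockdown line; potency is read from the fitted curve at half-maximal effect; 0% = DMSO-treated cells and -100% = media-only wells without cells; nearly all actives have a fitted effect of over 55% in size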
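HT-1080-NT; 750 cells/well; 5% FBS RPMI; 48 h compound, 37 degrees C; CellTiter-Glo luminescence; curve fitting and curve-class assignment.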
IL-1B inflam inh – qHTS for Inhibitors of Inflammasome Signaling: IL-1-beta AlphaLISA Primary Screen | THP-1 LPS/ATP IL-1B secretion, AlphaLISA, 16 h; active compounds read low | activity change, % at 57.5 µM | actives 4.7% (n = 360,000); in the data active = activity change below about -50%; inconclusive = mostly about -30% to -49%
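Secreted IL-1B measured by AlphaLISA bead assay after 16 h compound exposure of THP-1 cells; compounds (final up to 57.5 uM) added 1 h before LPS (250 ng/mL) and ATP (1.25 mM) stimulation; lower signal means less secretion.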
DT40 TDP1 no CPT – qHTS for Inhibitors of human tyrosyl-DNA phosphodiesterase 1 (TDP1): qHTS in cells in absence of CPT; DT40 Tdp1-/- hTDP1 cells, no CPT, ATP luminescence, 48 h; Potency, µM (titrated, usually from 46.2 µM), for the others: at the highest dose activity change, negative = growth inhibition, most hits filed as inhibitors; actives 15% (n = 420,000); also: potency is read from the fitted curve at half-maximal effect; nearly all actives have a fitted effect of over 55% in size
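Camptothecin absent (DMSO only). Human TDP1-complemented DT40 knockout cells, 400 cells/well, 37 °C for minimum 48 hr; ATP measured via CellTiter-Glo, 30 min dark incubation, luminescence.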
Starred values were filed as active, the others as inactive; ? = inconclusive; / = no result given; ! = not confirmed by another sample; [ ] = another dose, or the depositor's remark. Unless noted, calls follow the shape of the dose curve; as a rule, active = well fitted curve in the direction sought with a large enough effect; inconclusive = small, poorly fitted or top-dose-only effect, or another doubt; inactive = no such curve, though single readings can be large; an effect the other way counts as inactive or inconclusive. Unless noted, % is scaled to controls: 0 for no effect and ±100 for the full control effect.

SMILES	DT40 TDP1 CPT	ELG1 repair inh	HT1080 IDH1KD tx	HT1080-NT tox	IL-1B inflam inh	DT40 TDP1 no CPT
CCOc1ccc(C(=O)Nc2nnc(SCc3cc(=O)c4cc(C)ccc4[nH]3)s2)cc1	-26%	/	/	/	/	-29%
CCOc1ccc(CNC(=O)C2Cc3ccccc3N2C(=O)CC)cc1OC (stereo not drawn)	-16%	/	/	/	/	-23%
COc1cccc(C(NC(C)=O)c2nc(-c3ccc(F)cc3OC)cs2)c1 (stereo not drawn)	?	/	-6%	10%	4	?
CC(C)C1C(C#N)=C(N)Oc2n[nH]c(-c3ccc4ccccc4c3)c21 (stereo not drawn)	?	-5%	?	?	5	10µM*
CS/C(N)=N/N=C/c1c(O)ccc2ccccc12	?	?	?	-16%	34	3.7µM*
CCN(CC)c1ccc2cc(-c3nc4sc5c(c4c(=O)[nH]3)CCC(C(C)(C)C)C5)c(=O)oc2c1 (stereo not drawn)	3%	/	/	/	/	-6%
Cc1cc(C)c2cc(C#N)c(N3CCCN(C(=S)NCCCN(C)C)CC3)nc2c1	?	12%	?	?	-56*	23µM*
CCOc1ccc(-c2c(C(=O)N/N=C(\C)c3cccs3)nnn2-c2nonc2N)cc1	8%	?	3%	5%	33	22%
CCC(=O)N1CCc2cc(S(=O)(=O)CCC(=O)N3CCN(c4ccccc4Cl)CC3)ccc21	18µM*	/	/	/	/	?
COc1ccc[n+](CC(=O)c2ccc(F)cc2)c1	1%	/	/	/	/	-25%
O=C(CN1CCN(S(=O)(=O)N2CCCCC2)CC1)Nc1ccc(Cl)c(Cl)c1	?	?	?	-21%	-77*	23µM*
Cc1ccc(NC(=O)C2CCN(c3nnc(-n4cccc4)s3)CC2)cc1Cl	-13%	/	/	/	/	-15%
CCc1nc2c(OCC(=O)c3ccc(Cl)cc3Cl)cccn2c1N(C=O)Cc1ccc(OC)cc1	23µM*	/	?	-28%	1	18µM*
COc1ccc(-n2ncc3c2CC(C)(C)CC3NC(=O)CCCN2CCCC2=O)cc1 (stereo not drawn)	0%	-1%	?	?	14	11%
CNCCC(Oc1ccccc1OC)c1ccccc1 (stereo not drawn)	13µM*!	/	-4%	-1%	-13	23µM*!
COc1ccccc1CN1CC[C@@]2(CCCN(C(C)=O)C2)C1	11%	/	/	/	/	-2%
NS(=O)(=O)c1ccc(CCNC(=O)C(c2ccccc2)c2ccccc2)cc1	-25%	-15%	-2%	5%	17	-22%
Cc1oc(-c2ccc(C(=O)NC(C)c3ccccc3)cc2)nc1CS(=O)(=O)c1ccccc1 (stereo not drawn)	-12%	/	/	/	/	-11%
COc1ccc(C(c2nnnn2-c2ccc(OC)cc2)N2CCN(C/C=C/c3ccccc3)CC2)cc1 (stereo not drawn)	?	/	?	?	-53*	?
Fc1cccc(NC(=S)NCCc2ccccc2)c1	?	18%	-24%	-7%	-10	21µM*
Cc1ccccc1CCNC(=O)C1CCN(S(=O)(=O)c2ccc3c(ccn3C)c2)CC1	-28%	/	/	/	/	?
C=CCn1c(C(C)n2c(-c3cnccn3)nc3ccccc32)nc2ccccc21 (stereo not drawn)	?	/	0%	3%	-19	?
CC(=O)c1cccc(N=Cc2c(O)c3ccccc3oc2=O)c1	0%	6%	8%	5%	30	3%
CCN(CC)CCN(C(=O)c1ccc(Br)s1)c1nc2cc3c(cc2s1)OCCO3	-17%	17%	0%	14%	-4	?
Cn1c(=O)c2c(nc(SCC(=O)Nc3ccc(OC(F)(F)F)cc3)n2Cc2cccc(C(F)(F)F)c2)n(C)c1=O	10µM*	/	/	/	/	8.2µM*
SMILES	DT40 TDP1 CPT	ELG1 repair inh	HT1080 IDH1KD tx	HT1080-NT tox	IL-1B inflam inh	DT40 TDP1 no CPT
CCOC(=O)c1c(N)sn(-c2ccccc2C)c1=S	23µM*	-1%	-2%	-13%	-24	26µM*
CCN(CC(=O)NCc1ccc(Cl)cc1)C(=O)COc1cccc(Cl)c1	-18%	-1%	-16%	?	?	-26%
O=C(CCC(=O)N1CCOc2ccccc21)Nc1ccccc1Br	-15%	?	6%	?	7	-16%
O=C(Nc1ccc2c(c1)OCCO2)c1ccc(Cl)cc1	?	?	-1%	-4%	-12	21µM*
COc1cccc(-c2ccc(NC(=O)C3CCCN(Cc4ccco4)C3)cc2)c1 (stereo not drawn)	?	/	5%	-3%	-80*	16µM*
CCN1CCN(c2ncnc3c2cnn3-c2ccccc2)CC1	4%	?	0%	-6%	-19	-23%
COc1ccc(C2CC(c3ccccc3)=NN2C(=O)CN2CCN(Cc3ccccc3)CC2)cc1 (stereo not drawn)	?	18µM*	5%	10%	-66*	26µM*

Screening data deposited in PubChem BioAssay by National Center for Advancing Translational Sciences (NCATS).
